MITF inh: inhibitors of human MITF | inhibition, % at 2.6 µM | AlphaScreen MITF homodimerization, bead proximity signal | 650,000 tested, 0.91% active | AID 1259374; in the data active = inhibition above about 50%
GPR151 activ: activates the human receptor GPR151. 650,000 tested, 1% active. Q8TDV0. PathHunter beta-arrestin GPR151 cells, luminescence. AID 1508602. activation, % at 11.2 µM; in the data active = activation above about 4.9%
TEAD-YAP inh: TEAD-YAP interaction inhibition. inhibition, % at 9.12 µM. AID 1259422. 640,000 tested, 1.4% active. HEK-TIYL cells, TEAD-Gal4/YAP UAS-luciferase luminescence; in the data active = inhibition above about 32%
FBW7 act: human FBW7 E3 ligase activation, primary screen. Q969H0. AlphaScreen FBW7–phospho-cyclin E peptide binding, activator screen. normalized activity (activation), % at 26.1 µM. 650,000 tested, 0.13% active; in the data active = normalized activity above about 1.9%;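 also: purified mutant Fbw7 with reduced substrate affinity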
GPR151 confirm: human GPR151 activation, confirmation screen; activation, % at 11.2 µM; 6,700 tested, under 10 active; GPR151 PathHunter beta-arrestin cells, luminescence, 90 min; % of EA-reagent control over plate median; shares compounds with GPR151 activ;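 active = mean percent activation across replicates above the confirmation screen cutoff of 4.91%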
GPR119 counter: activates human GPR119 in a GPR151 counter-screen; shares compounds with GPR151 activ; GPR119 PathHunter beta-arrestin cells, luminescence, 90 min; 0 = compound-well median, 100 = enzyme-acceptor control; activation, % at 11.2 µM; 6,700 tested, 0.3% active;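 active = mean percent activation in the counterscreen above 29.09%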;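 also: counterscreen on off-target GPR119 to flag nonselective hits from the GPR151 activator screen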
Target sequence (Q8TDV5 whole entry, looked up): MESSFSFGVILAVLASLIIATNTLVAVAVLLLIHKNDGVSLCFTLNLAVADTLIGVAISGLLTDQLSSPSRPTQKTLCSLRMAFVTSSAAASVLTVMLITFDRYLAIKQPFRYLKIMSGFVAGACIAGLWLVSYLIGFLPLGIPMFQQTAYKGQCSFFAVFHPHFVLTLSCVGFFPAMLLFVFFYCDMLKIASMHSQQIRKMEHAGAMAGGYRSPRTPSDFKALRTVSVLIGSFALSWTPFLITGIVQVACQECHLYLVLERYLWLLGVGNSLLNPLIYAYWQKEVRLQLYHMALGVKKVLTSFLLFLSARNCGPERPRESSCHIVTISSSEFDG
Each line names hits and unclear results; the compound was inactive in the other large screens (follow-up assays come after a bar, where shown). Most compounds without a hit are left out; they make up all but 3.5% or so of the library.

O=C1CCCN1CCCNc1nc(NCCN2CCOCC2)nc2c1ncn2-c1ccsc1	none
CCOc1cccc(CN2CCC(C(=O)NC(C)c3ccccc3)CC2)c1O (stereo not given)	GPR151 activ 5.6 | GPR151 confirm inactive | GPR119 counter inactive
Cc1ccc(OCC(=O)OCc2c(C)noc2C)cc1C	GPR151 activ 8.0 | GPR151 confirm inactive | GPR119 counter inactive
CCOC(=O)OC[C@H]1O[C@H](C#CC(C)(C)C)C=C[C@@H]1OC(=O)OCC	none (no result: TEAD-YAP inh)
COc1cc(-c2cnc3c(Nc4ccc(Cl)cc4)nccn23)cc(OC)c1OC	none
Cc1ccccc1NC(=O)c1c(NC(=O)c2ccc(F)cc2)sc2c1CCCCC2	none
COc1ccc(C2CC(c3cccs3)=NN2C(=O)CSc2nnc(CNC(=O)c3cccs3)n2-c2cc(C)ccc2C)cc1 (stereo not given)	none
COc1ccc(NC(=O)COc2ccc3c(=O)c(-c4ccc(F)cc4)coc3c2)cc1	GPR151 activ 5.4 | GPR151 confirm inactive | GPR119 counter inactive
COc1nc(N(C)C)nc(N(C#N)CN2C(=O)c3ccccc3S2(=O)=O)n1	none
CSc1ccc(Cn2nnc(C(=O)Nc3cc(Cl)ccc3C)c2N)cc1	none
Cc1ccc(CSc2nnc(NC(=O)Cn3cnc4ccccc4c3=O)s2)cc1	GPR151 activ 5.0 | GPR151 confirm inactive | GPR119 counter inactive
Cc1ccc(OCCNC(=O)C(=O)NCc2ccco2)cc1	GPR151 activ 6.5, TEAD-YAP inh 33 | GPR151 confirm inactive | GPR119 counter inactive
COC(=O)CSc1nnc(CNC(=O)c2cccc(F)c2)n1C	GPR151 activ 5.2 | GPR151 confirm inactive | GPR119 counter inactive
COc1cc2nc(Nc3ccc4ncccc4c3)nc(Nc3ccc4c(c3)OCO4)c2cc1OC	GPR151 activ 7.7 | GPR151 confirm inactive | GPR119 counter inactive
COc1cc2c(cc1NC(=O)C/C(C)=N/NC=O)oc1ccccc12	GPR151 activ 13 | GPR151 confirm inactive | GPR119 counter inactive
CC(=O)c1ccc(NC(=O)Nc2ccc(NS(=O)(=O)c3ccc(C)cc3)cc2)cc1	none
CC(C)N(CCNc1ncnc2nc(Nc3ccccc3)[nH]c12)C(C)C	none
CCOC(=O)c1sc2nccc3c2c1N=CN3c1ccccc1	GPR151 activ 5.3 | GPR151 confirm inactive | GPR119 counter inactive
Cc1ccc(CCNC(=O)CN2CCN(Cc3cccc(C)c3)C2=O)cc1	GPR151 activ 5.5 | GPR151 confirm inactive | GPR119 counter inactive
CCOc1ccc2nc(N3CCCC(C(=O)Nc4ccc(NC(C)=O)cc4)C3)sc2c1 (stereo not given)	none
O=c1[nH]c2cccnc2[nH]c1=O	GPR151 activ 10.0 | GPR151 confirm inactive | GPR119 counter inactive
COc1ccc(-c2c(C#N)c(SCC(=O)Nc3cc(OC)c(Cl)cc3OC)nc(C)c2C(=O)Nc2ccc(Cl)cc2)cc1	none
CC(=O)c1ccc(NC(=S)NC(=O)c2ccccc2F)cc1	GPR151 activ 15 | GPR151 confirm inactive | GPR119 counter inactive
CC[n+]1c(/C=C2\Sc3ccc(-c4ccccc4)cc3N2CCO)ccc2ccccc21	GPR151 activ 22, TEAD-YAP inh 91 | GPR151 confirm inactive | GPR119 counter inactive
Cc1ccc(N2CC(C(=O)Nc3ccccc3C(=O)NCCc3ccccc3)CC2=O)cc1 (stereo not given)	GPR151 activ 5.3 | GPR151 confirm inactive | GPR119 counter inactive
COc1cccc(NC(=O)c2cnc(N3CCN(c4ncccn4)CC3)c3ccccc23)c1	none
COC(=O)c1ccc(/C=C2/N=C3CCCCCN3C2=O)cc1	none
O=C(c1cc2ccccc2oc1=O)N(Cc1ccc2c(c1)OCO2)CC1CCCO1 (stereo not given)	GPR151 activ 7.3 | GPR151 confirm inactive | GPR119 counter inactive
O=C1COc2cc(S(=O)(=O)N3CCC(Cc4ccccc4)CC3)ccc2N1	none
C[C@@H]1O[C@@H](OC[C@H]2OC(Oc3c(-c4ccc(OCCO)c(OCCO)c4)oc4cc(OCCO)cc(O)c4c3=O)[C@H](O)[C@@H](O)[C@@H]2O)[C@H](O)[C@H](O)[C@H]1O (stereo not given in full)	none
Nc1nc(NCCN2CCOCC2)cc(N2CCN(Cc3ccc4c(c3)OCO4)CC2)n1	none
Cc1[nH]c2ccccc2c1/C=N/NC(=O)c1cccnc1	GPR151 activ 5.2 | GPR151 confirm inactive | GPR119 counter inactive
Cc1ccc(N=Cc2ccccc2O)cc1C#N	GPR151 activ 5.6 | GPR151 confirm inactive | GPR119 counter inactive
Cn1nnc2c(N3CCC4(CC3)OCCO4)nc(Cc3ccc(Cl)cc3Cl)nc21	GPR151 activ 6.8 | GPR151 confirm inactive | GPR119 counter inactive
Cc1cc(NCCO)nc(Nc2nc3ccccc3n2C)n1	none
CCOC(=O)c1cc2c(ccc3cc(Br)ccc32)oc1=O	none
CC1=CC(C)C(COC(=O)CN2CCOCC2)C(C)C1 (stereo not given)	none
CCOC(=O)c1c(NC(=O)c2cc3cc(Cl)ccc3oc2=O)sc(C(C)=O)c1C	GPR151 activ 8.1 | GPR151 confirm inactive | GPR119 counter inactive
COc1ccc2c(c1)N(C)/C(=c1/s/c(=C3\SC(=S)N(C)C3=O)n(C)c1=O)S2	none
COc1ccccc1N1CCN(C(=O)NC2(c3ccccc3)CC2)CC1	none
CCOC(=O)CCCN(Cc1ccc(Cl)cc1Cl)S(=O)(=O)c1ccc(F)c(C)c1	GPR151 activ 5.0 | GPR151 confirm inactive | GPR119 counter inactive
O=C(/C=C/c1cccc([N+](=O)[O-])c1)/C=C/c1ccco1	none
CCOCCCNCc1ccccc1OCc1ccccc1	GPR151 activ 13 | GPR151 confirm inactive | GPR119 counter inactive
COc1ccc(S(=O)(=O)N(CC(=O)O)c2cccc(Cl)c2)cc1	none
COc1ccc(Nc2cc(C(=O)O)c3ccccc3n2)c(OC)c1	none
O=C(CC1(c2ccccc2)CC(=O)N(Cc2cccnc2)C1=O)N1CC[C@@H]2CCCC[C@H]2C1 (stereo not given in full)	GPR151 activ 9.5 | GPR151 confirm inactive | GPR119 counter inactive
N[C@H](Cc1ccccc1)c1nc2ccc(-c3ccncc3)cc2[nH]1	none
Cc1c(=O)n(OCc2ccccc2F)c2ccccc2[n+]1[O-]	GPR151 activ 12 | GPR151 confirm inactive | GPR119 counter inactive
COc1ccc2c(c1)OC/C(=C\c1cccs1)C2=O	none
O=C(O)c1ccc2c(c1)C(=O)N(c1ccccc1[N+](=O)[O-])C2=O	none
COc1ccc(CNc2nc3nc(C)c(C)c(=O)n3[nH]2)cc1	GPR151 activ 5.5 | GPR151 confirm inactive | GPR119 counter inactive
CCOC(=O)CC(=O)c1cc2ccc(N(CC)CC)cc2oc1=O	GPR151 activ 5.4 | GPR151 confirm inactive | GPR119 counter inactive
C[N+](C)(CCCC(=O)c1ccc(C(=O)CCC[N+](C)(C)Cc2ccccc2Cl)cc1)Cc1ccccc1Cl	GPR151 activ 5.8 | GPR151 confirm inactive | GPR119 counter inactive
Cc1nc(C)c(NC(=O)N2CCCCC2C)cc1NC(=O)N1CCCCC1C (stereo not given)	GPR151 activ 4.9 | GPR151 confirm inactive | GPR119 counter inactive
O=C(Nc1nc2c(F)cccc2s1)c1cccs1	none
C=CCNc1c(C)c(C)nc2cc(-c3cc(OC)cc(OC)c3)nn12	none
